Source: PubChem BioAssay
Eya2 phos inh = blocks the phosphatase activity of human Eya2; O00167; recombinant Eya2, OMFP fluorescence dephosphorylation (OMFP is methylfluorescein phosphate); Potency, µM (series often up to 76.9 µM), without a hit: at the top dose activity, negative = inhibition, actives largely listed as inhibitors; 330,000 tested, 0.006% active; AID 488837; further: on the % scale 0 is the no-effect control and ±100 the full control effect
Target sequence (O00167 whole entry, looked up): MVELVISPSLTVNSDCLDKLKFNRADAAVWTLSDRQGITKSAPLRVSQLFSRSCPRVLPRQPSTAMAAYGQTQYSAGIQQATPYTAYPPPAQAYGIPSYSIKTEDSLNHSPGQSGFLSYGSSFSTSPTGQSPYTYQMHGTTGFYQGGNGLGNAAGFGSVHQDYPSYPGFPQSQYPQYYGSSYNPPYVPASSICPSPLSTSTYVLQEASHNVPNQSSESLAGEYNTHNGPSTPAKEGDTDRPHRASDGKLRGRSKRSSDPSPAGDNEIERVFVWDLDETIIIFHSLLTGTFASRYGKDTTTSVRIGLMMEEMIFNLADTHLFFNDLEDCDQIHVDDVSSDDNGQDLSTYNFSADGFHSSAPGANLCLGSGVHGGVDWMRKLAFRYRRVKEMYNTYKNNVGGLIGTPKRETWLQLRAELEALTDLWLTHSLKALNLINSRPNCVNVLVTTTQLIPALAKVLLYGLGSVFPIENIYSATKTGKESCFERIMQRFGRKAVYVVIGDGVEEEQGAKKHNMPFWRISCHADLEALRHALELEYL
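Eya2 (0.2 uM) preincubated 10 min at ambient with compound, then OMFP substrate added at 50 uM; 10 min reaction in 50 mM HEPES pH 7.5, 50 mM NaCl, 5 uM MgCl2, 0.05% BSA, 1 mM DTT. Fluorescence read at Ex 485/Em 525 nm.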
p53 reactivator = re-activators of mutant p53; H1299 p53-A138V BP100-luciferase reporter, luminescence, 24 h; AID 504706; Potency, µM (titrated, usually from 92.2 µM), for inactives: top-dose activity change, positive = activation, hits mostly activators; 320,000 tested, 0.063% active; further: % of control where 0% means no effect; nearly all actives have a fitted effect of over 45% in size
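p53-null H1299 cells stably carrying temperature-sensitive p53-A138V and a BP100-luciferase reporter were pinned with compounds (4-point, 1:5 series) and held 24 hrs at 37 deg C. Luminescence was read 10 min after detection reagent.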
USP2a block = USP2a (human) protease inhibition | O75604 | USP2 core, Ub-CHOP2 coupled fluorogenic reporter, 485/531 | Potency, µM (titrated, usually from 38.3 µM), without a hit: top-dose activity change, negative = inhibition, usual class: inhibitors | 330,000 tested, 0.01% active | AID 463254;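 further: plate controls were DMSO wells for no effect and full inhibition by NEM control for full effect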
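Cell-free coupled assay: 10nM USP2 core preincubated 30min RT with compound in Tris-HCl pH 8.0/CaCl2/CHAPS buffer, then 25nM Ub-CHOP2 and 25nM reporter substrate; fluorescence (Ex 485/Em 531) read after 60min RT, normalized to NEM inhibition, concentration-response curves fitted.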
MmCpn inh = blocks the Methanococcus maripaludis chaperonin Mm-Cpn; purified Mm-Cpn ATPase, ADP Transcreener TR-FRET; Potency, µM (doses to about 76.9 µM), for inactives: top-dose activity, negative = inhibition, most hits filed as inhibitors; 330,000 tested, 0.031% active; AID 504842; further: on the % scale 0 is the no-effect control and ±100 the full control effect; nearly all actives have a fitted effect of over 80% in size
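Measured: ADP formation by purified Mm-CPN. Conditions: 25 nM protein, 10 uM ATP, Tris pH 7.4 with Mg2+, K+ and DTT, 37°C for 30 min. Detection: Transcreener HTRF after 30 min at room temperature.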
a7 integrin act = activators of alpha7 integrin expression for muscular dystrophy; alpha7betagal myoblasts, beta-gal FDG fluorescence, 48 h; 350,000 tested, 0.064% active; Potency, µM (top dose mostly 38.3 µM), without a hit: at the top dose activation, actives largely listed as activators;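 further: 100% = response of the positive control SU9516; nearly all actives have a fitted effect of over 60% in size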
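Alpha7betagal+/- myoblasts (passage 13) were plated 16-24 hr, then exposed to compounds (1:260 dilution of DMSO stock) for 48 hours at 37C. After MPER lysis, β-galactosidase reporter activity was read as FDG fluorescence (ex 480/em 540) after 30 minutes.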
ClpP mod = qHTS Assay for Activators of ClpP; ATP-dependent Clp protease proteolytic subunit (Bacillus subtilis (strain 168)), P80244; purified B. subtilis ClpP, FRET peptide cleavage, 20 min; Potency, µM (highest dose often 57.5 µM), inactives show at the highest dose activity change, negative = active; 340,000 tested, 1.9% active; AID 651965, 2013; active means well fitted falling curve with a large enough effect; inconclusive means small, poorly fitted or top-dose-only effect; inactive means no such curve, though single readings can be large or run the other way; further: the source files actives as falling curves though it sought activators and does not explain the sign; nearly all actives have a fitted effect of over 65% in size
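Buffer: 100 mM Tris/HCl pH8, 100 mM KCl, 0.05% low protease BSA, 2.5% glycerol, 0.01% Tween-20. ClpP 10 microg/mL final; 20 min RT; delta FRET normalized to ADEP and DMSO controls.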
Numbers without * were called inactive; [ ] = another dose, or the depositor's remark. The sample as a whole holds a higher share of hits than the screen did. Unless noted, the call rests on the fitted dose curve; in most records, active means well fitted curve in the direction sought with a large enough effect; inconclusive means small, poorly fitted or top-dose-only effect, or another doubt; inactive means no such curve, though single readings can be large; an effect the other way counts as inactive or inconclusive. Potency means the concentration at half of the fitted maximal effect.

CC(Nc1oc(-c2ccc(COc3ccccc3)o2)nc1C#N)c1ccccc1 (centres undefined) was read as ClpP mod 4%.
COc1ccc(-c2nc(C#N)c(N3CCC(C)CC3)o2)cc1 was read as Eya2 phos inh -7%, p53 reactivator -1%, USP2a block 15%, MmCpn inh 2% and a7 integrin act 12%.
`CCn1c(SCC(N)=O)nnc1-c1ccc(S(=O)(=O)N2CCN(C)CC2)cc1` gave Eya2 phos inh 3%, p53 reactivator 2%, USP2a block 1%, MmCpn inh 1%, a7 integrin act 17% and ClpP mod 32µM*.
For Cc1c(Cl)c([N+](=O)[O-])nn1CCCC(=O)N1CCN(c2ccccc2)CC1 the results were Eya2 phos inh 3%, p53 reactivator 0%, USP2a block -1%, MmCpn inh 0%, a7 integrin act -6% and ClpP mod 1%.
`O=C(NCc1cccs1)c1nn(-c2ccccc2F)nc1CO` gave ClpP mod 1%.
Screening Cc1nn(-c2ccccc2)c2sc(C(=O)OCn3nnc4ccccc4c3=O)cc12 returned Eya2 phos inh -5%, p53 reactivator 0%, USP2a block 3%, MmCpn inh 1%, a7 integrin act 4% and ClpP mod 10µM*.
Screening COc1cccc(C(=O)Nc2cc3c4c(c2)CC(=O)N4CCC3)c1 returned Eya2 phos inh 5%, p53 reactivator -5%, USP2a block 1%, MmCpn inh 3%, a7 integrin act -14% and ClpP mod 1%.
For Cc1ccc2cc3c(nc2c1)N(Cc1ccco1)CC3 the results were Eya2 phos inh 2%, p53 reactivator inconclusive, USP2a block 0%, MmCpn inh -1%, a7 integrin act -6% and ClpP mod 28µM*.
For CCSc1ncc(Cl)c(C(=O)Nc2sc3c(c2C(=O)OC)CCCC3)n1 the results were ClpP mod 1%.
COc1ccc(-c2nc3c4ccccc4[nH]c(=O)n3n2)cc1 was read as a7 integrin act 11% and ClpP mod 32µM*.
For Cc1ccnc(SCC(=O)c2ccc([N+](=O)[O-])cc2)n1 the results were Eya2 phos inh -21%, p53 reactivator 13%, USP2a block 2%, MmCpn inh 1%, a7 integrin act -21% and ClpP mod 16µM*.
For Cn1c(=S)[nH]c2sc3c(c2c1=O)CCC(C(C)(C)C)C3 (centres undefined) the results were Eya2 phos inh 0%, p53 reactivator 20µM*, USP2a block 0% and MmCpn inh -1%.
`Cc1cc(=O)oc2cc(OC(C)C(=O)O)c(Cl)cc12` (centres undefined) gave Eya2 phos inh 5%, p53 reactivator -1%, USP2a block 1%, MmCpn inh -1%, a7 integrin act -17% and ClpP mod 28µM*.
`CN(C)c1ccc(/C=C/c2cnnc3ccccc23)cc1` gave ClpP mod -1%.
`N#Cc1nc(-c2ccccc2)cc(-c2ccccc2)n1` gave ClpP mod -12%.
`Cc1csc2ncc(C(=O)NCc3ccco3)c(=O)n12` gave Eya2 phos inh 0%, p53 reactivator 5%, USP2a block -1%, MmCpn inh 0%, a7 integrin act -32% and ClpP mod 20µM*.
`COC(=O)c1cc2ccccc2oc1=O` gave Eya2 phos inh -1%, p53 reactivator 10%, USP2a block 2%, MmCpn inh 1%, a7 integrin act 6% and ClpP mod 20µM*.
Screening COc1ccc(CC(=O)N/N=C(\C)c2cccnc2)cc1 returned Eya2 phos inh 6%, p53 reactivator 7%, USP2a block -1%, MmCpn inh -8%, a7 integrin act -8% and ClpP mod 1%.
Screening CCOc1cc(CNC2CCCC2)ccc1OCc1ccccc1Cl returned Eya2 phos inh -22%, p53 reactivator 0%, USP2a block 0%, MmCpn inh -2%, a7 integrin act -53% and ClpP mod 2%.
CCCCc1c(C)nc2c(OC)cccc2c1SCCC(=O)O was read as Eya2 phos inh -14%, p53 reactivator -11%, USP2a block 0%, MmCpn inh -6%, a7 integrin act 16% and ClpP mod 32µM*.
Cc1ccc(/C(=N\O)c2oc3c(C)c4oc(=O)cc(C)c4cc3c2C)cc1 was read as Eya2 phos inh 1%, p53 reactivator 14%, USP2a block 2%, MmCpn inh 1%, a7 integrin act -70% and ClpP mod 25µM*.
COC(=O)c1ccc(C2=NOC(C)(c3sc(-c4ccc(Cl)cc4)nc3C)C2)cc1 (centres undefined) was read as Eya2 phos inh 4%, p53 reactivator 6%, USP2a block -6%, MmCpn inh -6%, a7 integrin act -9% and ClpP mod 25µM*.
Screening Fc1ccc(-n2cc(CNCCc3cccnc3)c(-c3ccccc3Cl)n2)cc1 returned Eya2 phos inh -5%, p53 reactivator -2%, USP2a block 0%, MmCpn inh 0%, a7 integrin act -24% and ClpP mod 28µM*.
COC(=O)c1cc2c(ccn2-c2ccc(F)cc2)n1Cc1ccc(C#N)cc1 was read as Eya2 phos inh 3%, p53 reactivator -4%, USP2a block 0%, MmCpn inh -1%, a7 integrin act -27% and ClpP mod 1%.
COc1cccc(-n2cnc3sc4c(c3c2=O)CCC4)c1 was read as Eya2 phos inh -5%, p53 reactivator -3%, USP2a block 0%, MmCpn inh 1%, a7 integrin act -61% and ClpP mod 32µM*.
For O=C1CCNc2cc3ccccc3cc21 the results were Eya2 phos inh 19%, p53 reactivator -11%, USP2a block -19%, MmCpn inh -24%, a7 integrin act -43% and ClpP mod 28µM*.
`COc1ccc(C(=O)/C=C/C(=O)N(Cc2ccc3c(c2)OCO3)C(C(=O)NC2CCCCC2)c2ccncc2)c(O)c1` (centres undefined) gave Eya2 phos inh -6%, p53 reactivator -5%, USP2a block -4%, MmCpn inh -4%, a7 integrin act -17% and ClpP mod 13µM*.
`COc1cccc(-c2nc(CC(=O)O)cs2)c1OC` gave Eya2 phos inh 23%, p53 reactivator 2%, USP2a block 1%, MmCpn inh -5%, a7 integrin act 23% and ClpP mod 13µM*.
